LDHA inh: blocks human lactate dehydrogenase A | activity change, % (values are at about 110 or 230 µM) | P00338 | purified LDHA, NADH/diaphorase-resazurin fluorescence; hits give low values | actives 0.15% (n = 480,000); in the data active means activity change below about -30%; inconclusive means mostly about -25% to -30%;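 further: plate controls were DMSO wells for no effect and wells without enzyme for full effect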
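Resorufin fluorescence (ex540/em590), read at 0 and 20 min after diaphorase/resazurin addition, reports the NADH left after a 5 min room-temperature reaction of 2 nM human LDH5 with 0.06 mM NADH and 0.2 mM pyruvate.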
mIDH1 inhibitor: blocks human mutant IDH1 R132H enzyme | actives 0.093% (n = 390,000) | Potency, µM (titrated, usually from 76.6 µM), without a hit: at the top dose activity change, negative = inhibition, most hits filed as inhibitors | IDH1-R132H enzyme, NADPH consumption, diaphorase/resazurin fluorescence | O75874; further: potency means the concentration at half of the fitted maximal effect; on the % scale 0 is the no-effect control and ±100 the full control effect; nearly all actives have a fitted effect of over 65% in size
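IDH1-R132H (0.5 ug/mL dispensed) in pH 7.5 Tris buffer was preincubated 30 min with compound, then given a substrate mix of 0.016 mM NADPH and 2 mM alpha-KG for 80 min at room temperature; remaining NADPH was read by diaphorase/resazurin fluorescence.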
PTHR1 agonist: activates the human parathyroid hormone receptor PTHR1 | actives 0.075% (n = 410,000) | HEK293 GP2 PTHR1 cells, GloSensor cAMP luminescence, 1 h | AID 743266 | Q03431 | Potency, µM (series often up to 115 µM), without a hit: at the top dose activation, hits mostly activators; further: potency means the concentration at half of the fitted maximal effect; nearly all actives have a fitted effect of over 55% in size
Target sequence (Q03431 whole entry, looked up): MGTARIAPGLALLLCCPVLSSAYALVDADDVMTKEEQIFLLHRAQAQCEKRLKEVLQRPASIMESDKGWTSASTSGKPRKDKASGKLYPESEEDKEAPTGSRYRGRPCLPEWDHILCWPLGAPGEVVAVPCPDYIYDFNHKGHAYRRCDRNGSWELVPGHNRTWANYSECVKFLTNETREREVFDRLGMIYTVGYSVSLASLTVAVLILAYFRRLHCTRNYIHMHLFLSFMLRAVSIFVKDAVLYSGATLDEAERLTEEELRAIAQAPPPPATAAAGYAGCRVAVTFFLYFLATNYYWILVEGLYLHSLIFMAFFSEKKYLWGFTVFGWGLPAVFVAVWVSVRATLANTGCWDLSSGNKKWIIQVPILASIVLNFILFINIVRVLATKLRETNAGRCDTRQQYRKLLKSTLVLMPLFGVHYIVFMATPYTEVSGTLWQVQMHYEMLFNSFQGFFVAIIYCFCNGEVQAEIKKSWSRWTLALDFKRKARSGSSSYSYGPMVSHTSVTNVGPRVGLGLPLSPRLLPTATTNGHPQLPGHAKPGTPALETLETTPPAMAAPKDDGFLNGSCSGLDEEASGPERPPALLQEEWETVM
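HEK-293-derived GP2 cells expressing PTHR1 and a GloSensor cAMP reporter, 3,000/well, plated overnight, given luciferin plus IBMX (each 0.5 mM as added) for 1 h at 37 °C, then compound for 1 h at 37 °C. Luminescence was read after 15 min at room temperature.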
HEK293 tox: cytotoxicity in counter-screen for GLP-1R inverse agonists; HEK293 cAMP-luciferase reporter cells, luminescence, 24 h; Potency, µM (doses to about 38.3 µM), without a hit: at the top dose activity change, negative = inhibition, usual class: inhibitors; actives 0.13% (n = 410,000); AID 624418;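 further: loss of luciferase light is scored as toxicity; potency means the concentration at half of the fitted maximal effect; on the % scale 0 is the no-effect control and ±100 the full control effect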
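To flag toxic compounds, the library was rerun on cells for 24 hr at 37 deg C and 5% CO2. Viability-linked luminescence was captured 12 min after adding luciferase detection reagent.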
GLP-1R agonist: activates the human GLP-1 receptor. actives 0.007% (n = 380,000). P43220. Potency, µM (titrated, usually from 45.6 µM), for the others: at the top dose activation, usual class: activators. HEK293 GLP-1R CRE-luciferase, luminescence, 4-6 h; cells express a hypersensitive GLP-1R form; further: potency means the concentration at half of the fitted maximal effect; % of control where 0% means no effect
GLP-1R inv ag: acts as inverse agonist at human GLP-1 receptor; P43220; HEK293 GLP-1R CRE-luciferase, luminescence, 24 h; GLP-1R form is constitutively active; Potency, µM (doses to about 38.3 µM), for the others: at the top dose activity change, negative = inhibition, most hits filed as inhibitors; actives 1.6% (n = 410,000); AID 624417; further: potency means the concentration at half of the fitted maximal effect; on the % scale 0 is the no-effect control and ±100 the full control effect; nearly all actives have a fitted effect of over 55% in size
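Seeding at 200 cells/uL, 12 h culture, 24 hr compound treatment, then luciferase reagent and a luminescence read; cells are HEK293 stably expressing a constitutively active GLP-1R plus cAMP-responsive luciferase.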
* hit, by the source's call; [ ] = dose if it differs, or a comment. Rows were chosen to be rich in hits. Some 1.7% of all compounds tested hit in one or more screens of this group. Unless noted, the call rests on the fitted dose curve; in most records, active means well fitted curve in the direction sought with a large enough effect; inconclusive means small, poorly fitted or top-dose-only effect, or another doubt; inactive means no such curve, though single readings can be large; an effect the other way counts as inactive or inconclusive.

Screening Cc1cc(C)c2oc(C(=O)Nc3nnc(CC(C)C)s3)cc(=O)c2c1 returned LDHA inh 5.
For CCCN(CCC)S(=O)(=O)c1ccc(Cl)c([N+](=O)[O-])c1 the results were LDHA inh 0, mIDH1 inhibitor 1%, PTHR1 agonist -53%, HEK293 tox 13µM*, GLP-1R agonist -8% and GLP-1R inv ag inconclusive.
`CCN(C(=O)CN1C(=O)CN(C)C1=O)c1cccc2ccccc12` gave LDHA inh -9, mIDH1 inhibitor 1%, PTHR1 agonist inactive, HEK293 tox -3%, GLP-1R agonist 11% and GLP-1R inv ag -27%.
`Cc1cccc(NC(=O)COC(=O)c2ccc3ccccc3n2)c1C` gave LDHA inh 11.
For COc1cc2[nH]c(=O)n(CCCC(=O)N3CC=C(c4ccccc4)CC3)c(=O)c2cc1OC the results were LDHA inh 5, mIDH1 inhibitor 7%, PTHR1 agonist inactive, HEK293 tox 0%, GLP-1R agonist 4% and GLP-1R inv ag 17%.
For O=C(NCCNCCO)c1c(O)c2cccc3c2n(c1=O)CCC3 the results were LDHA inh 3, mIDH1 inhibitor -3%, PTHR1 agonist inactive, HEK293 tox -3%, GLP-1R agonist -3% and GLP-1R inv ag inconclusive.
Screening CCOC(=O)c1c(CSC(=N)N)n(-c2ccc(C)cc2)c2cc(Br)c(OC(C)=O)cc12 returned LDHA inh -8, mIDH1 inhibitor inconclusive, PTHR1 agonist -29%, HEK293 tox inconclusive, GLP-1R agonist 0% and GLP-1R inv ag inconclusive.
S=C1SCN(Cc2cccnc2)CN1Cc1cccnc1 was read as LDHA inh 2, mIDH1 inhibitor 6%, PTHR1 agonist -2%, HEK293 tox inconclusive, GLP-1R agonist -2% and GLP-1R inv ag 3.2µM*.
O=C1CS(=O)(=O)N(Cc2cccc(F)c2)c2ccc(Br)cc21 was read as LDHA inh 0, mIDH1 inhibitor 5%, PTHR1 agonist -36%, HEK293 tox -6%, GLP-1R agonist -3% and GLP-1R inv ag 10µM*.
Screening CCCN1C(=O)c2ccccc2NC1c1ccc(OC)c(CSc2ccccn2)c1 (stereo unspecified) returned LDHA inh 2, mIDH1 inhibitor -7%, PTHR1 agonist inactive, HEK293 tox 5%, GLP-1R agonist 17% and GLP-1R inv ag 13µM*.
For O=C(NCCOc1ccccc1)c1cc(C(=O)NCCOc2ccccc2)cc([N+](=O)[O-])c1 the results were LDHA inh -45*, mIDH1 inhibitor 5%, PTHR1 agonist -29%, HEK293 tox -6%, GLP-1R agonist -23% and GLP-1R inv ag inconclusive.
Screening C/C(=N\NC(=O)c1ccc(-c2ccccc2)cc1)C1C(=O)c2ccccc2C1=O returned LDHA inh -2, mIDH1 inhibitor 12%, PTHR1 agonist inactive, HEK293 tox inconclusive, GLP-1R agonist 3% and GLP-1R inv ag inconclusive.
`N#CCCN1CCN(Cn2c3ccccc3c3ccccc32)CC1` gave LDHA inh -2, mIDH1 inhibitor 7%, PTHR1 agonist inactive, HEK293 tox -7%, GLP-1R agonist -7% and GLP-1R inv ag -26%.
Screening Cc1onc(-c2ccccc2Cl)c1C(=O)OCC(=O)N1CCCc2ccccc21 returned LDHA inh -7, mIDH1 inhibitor 9%, PTHR1 agonist -8%, HEK293 tox -23%, GLP-1R agonist 5% and GLP-1R inv ag 10µM*.
For CC(=O)Nc1cccc(C(=O)N2CCN(S(=O)(=O)c3ccc4ccccc4c3)CC2)c1 the results were LDHA inh 1, mIDH1 inhibitor 1%, PTHR1 agonist -24%, HEK293 tox 4%, GLP-1R agonist 6% and GLP-1R inv ag 33%.
For COc1ccc2c(c1)OC[C@H]1[C@H]2N2C(=O)CN(CCc3c[nH]c4ccccc34)C(=O)[C@@]2(C)[C@H]1c1ccccc1 the results were LDHA inh 1, mIDH1 inhibitor 12%, PTHR1 agonist inactive, HEK293 tox 7%, GLP-1R agonist -2% and GLP-1R inv ag 5µM*.
CC1=CCC2C(C)(C)C(O)CCC2(C)C1COc1ccc2ccc(=O)oc2c1 (stereo unspecified) was read as LDHA inh 2.
COc1ccc2c(c1)CC(N1CCN(C)CC1)c1cc(OC)ccc1S2 (stereo unspecified) was read as LDHA inh -5, mIDH1 inhibitor -4%, PTHR1 agonist inactive, HEK293 tox inconclusive, GLP-1R agonist 9% and GLP-1R inv ag 2.5µM*.
Screening O=C(Nc1ccccc1C(=O)Nc1ccc(Br)cn1)c1ccccc1Cl returned LDHA inh -6, mIDH1 inhibitor -3%, PTHR1 agonist -25%, HEK293 tox 3%, GLP-1R agonist -1% and GLP-1R inv ag 10µM*.
COc1ccc(NC(=O)CCCSc2nc(-c3ccco3)cc(C(F)(F)F)n2)cc1OC was read as LDHA inh -2, mIDH1 inhibitor -5%, PTHR1 agonist -9%, HEK293 tox -8%, GLP-1R agonist 8% and GLP-1R inv ag 11µM*.
CC(=O)n1cc(N(C(=O)CCl)c2ccc([N+](=O)[O-])cc2)c2ccccc21 was read as LDHA inh -1, mIDH1 inhibitor -1%, PTHR1 agonist -24%, HEK293 tox inconclusive, GLP-1R agonist -1% and GLP-1R inv ag inconclusive.
`CC(Oc1ccc(F)cc1)C(=O)Nc1sc2c(c1C(=O)NCc1cccnc1)CCCC2` (stereo unspecified) gave LDHA inh 5, mIDH1 inhibitor 11%, PTHR1 agonist -10%, HEK293 tox -24%, GLP-1R agonist 1% and GLP-1R inv ag 10µM*.
For CCN(CC1COc2ccccc2O1)C(=S)NCCCN(C)C (stereo unspecified) the results were LDHA inh 1, mIDH1 inhibitor 0%, PTHR1 agonist -28%, HEK293 tox -10%, GLP-1R agonist -6% and GLP-1R inv ag 7.1µM*.
Screening O=C(CSc1n[nH]c(=O)c2cc(-c3ccco3)nn12)Nc1ccc(F)cc1 returned LDHA inh -1.
`COc1ccc2[nH]cc(CCNC(=S)NCCc3ccccc3)c2c1` gave LDHA inh -2, mIDH1 inhibitor -5%, PTHR1 agonist -3%, HEK293 tox inconclusive, GLP-1R agonist 12% and GLP-1R inv ag 8.9µM*.
O=C(CN1CCC(n2nnc3cc(C(F)(F)F)ccc32)CC1)Nc1ccc2c(c1)CCC2 was read as LDHA inh 2, mIDH1 inhibitor 5%, PTHR1 agonist -20%[57.5 µM], HEK293 tox 3%, GLP-1R agonist 1% and GLP-1R inv ag 4.5µM*.
Screening COc1ccc(N2C(=O)CN(Cc3ccccc3Cl)[C@H]3CS(=O)(=O)C[C@H]32)cc1 returned LDHA inh -13.
For CC1(Cc2ccccc2OC(F)(F)F)C(=O)Nc2cc(-c3ccccc3Cl)ccc21 (stereo unspecified) the results were LDHA inh -7, PTHR1 agonist -81%, HEK293 tox inconclusive, GLP-1R agonist 5% and GLP-1R inv ag 5.6µM*.
